Data from PubChem BioAssay (Tox21).
Records with an inconclusive call do not appear. Active and inactive are the calls of the source. Unless noted, calls follow the shape of the dose curve; as a rule, active = well fitted curve in the direction sought with a large enough effect in the repeat runs; inconclusive = weak or mixed curves; inactive = no such curve, though single readings can be large; an effect the other way counts as inactive or inconclusive.

Tests used:
[1] = qHTS assay for small molecule agonists of the p53 signaling pathway (AID 651631; calls by dose curve; also: % is scaled to controls: 0 for no effect and ±100 for the full control effect; nearly all actives have a fitted effect of over 15% in size)
How it was run: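 HCT-116 cells carrying a stable p53 response element–beta-lactamase reporter were plated, rested 5 h at 37 °C, then exposed to compound in DMSO for 16 h at 37 °C; reporter activity was read as FRET substrate fluorescence after 2 h at room temperature.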

[2] = qHTS assay for small molecules that induce genotoxicity in human embryonic kidney cells expressing luciferase-tagged ATAD5 (AID 651632); also: % is scaled to controls: 0 for no effect and ±100 for the full control effect; nearly all actives have a fitted effect of over 15% in size
How it was run: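 Test compounds were delivered by pin tool onto HEK293T reporter cells (2,000/well) expressing ATAD5 fused to luciferase. After 16 hr at 37C, 5% CO2, Amplite was added for 30 min at room temperature and luminescence was measured.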

[3] = qHTS assay for small molecule agonists of the p53 signaling pathway - cell viability (AID 651633; calls by dose curve; also: series mostly up to about 83 µM; % is scaled to controls: 0 for no effect and ±100 for the full control effect; nearly all actives have a fitted effect of over 30% in size)
How it was run: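 p53RE-bla cells, seeded at 4,000 per well and rested 5 h at 37 C/5% CO2, received compounds in DMSO for 16 h at 37 C. CellTiter-Glo was then added, and luminescence was read after 30 min at room temperature to gauge cytotoxicity.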

[4] = qHTS assay for small molecules that induce genotoxicity in human embryonic kidney cells expressing luciferase-tagged ATAD5 - cell viability (AID 651634; calls by dose curve; also: % is scaled to controls: 0 for no effect and ±100 for the full control effect; nearly all actives have a fitted effect of over 25% in size)
How it was run: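 Quantitative high-throughput format. HEK293T cells expressing ATAD5 fused to luciferase were plated at 2,000 cells/well and treated 15.5 hr with compound versus DMSO. Viability was determined by fluorescent live-cell protease substrate, 30 min at 37C.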

[5] = qHTS assay for small molecule disruptors of the mitochondrial membrane potential - cell viability (AID 720634; calls by dose curve;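 also: human HepG2 liver cancer cells; series mostly up to about 83 µM; % is scaled to controls: 0 for no effect and ±100 for the full control effect; nearly all actives have a fitted effect of over 20% in size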)
How it was run: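 Same-well counter-screen: following the MMP dye addition, CellTiter-Glo was added to 1 hr compound-treated HepG2 cells and luminescence read after 30 min at room temperature.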

[6] = qHTS assay for small molecule disruptors of the mitochondrial membrane potential (AID 720635); also: % is scaled to controls: 0 for no effect and ±100 for the full control effect
How it was run: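 HepG2 cells (2,000/well) attached overnight at 37C, then took compound for 1 hr at 37C, 5% CO2. Mito-MPS dye was added for 30 min; fluorescence was read at 490/535 nm (monomers) and 540/590 nm (aggregates).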

[7] = qHTS assay to test for compound auto fluorescence at 590 nm (red) in HepG2 cells (AID 720674); also: % is scaled to controls: 0 for no effect and ±100 for the full control effect
How it was run: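 Compound auto-fluorescence is scored relative to Rose Bengal sodium, measured at 540/590 nm in live HepG2 cultures after 1 hr compound contact (37 C, 5% CO2).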

[8] = qHTS assay to test for compound auto fluorescence at 535 nm (green) in HepG2 cells (AID 720675); also: % is scaled to controls: 0 for no effect and ±100 for the full control effect
[9] = qHTS assay to test for compound auto fluorescence at 460 nm (blue) in HEK293 cells (AID 720678); also: % is scaled to controls: 0 for no effect and ±100 for the full control effect
How it was run: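 Blue-channel (Ex/Em 405/460 nm) intensity measured in HEK293 cultures after overnight compound exposure at 37C; signal expressed relative to triamterene. Cells plated 2,000 per well in 10% dialyzed FBS medium and allowed 4-5 hr to attach.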

[10] = qHTS assay to test for compound auto fluorescence at 590 nm (red) in HEK293 cells (AID 720679); also: % is scaled to controls: 0 for no effect and ±100 for the full control effect
How it was run: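 Red-channel autofluorescence (Ex/Em 540/590 nm; Rose Bengal sodium reference) was measured after overnight 37C, 5% CO2 exposure of attached HEK293 cells, 2,000 per well in medium with 10% dialyzed FBS.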

[11] = qHTS assay to test for compound auto fluorescence at 535 nm (green) in HEK293 cells (AID 720680); also: % is scaled to controls: 0 for no effect and ±100 for the full control effect
[12] = qHTS assay to test for compound auto fluorescence at 535 nm (green) in HEK293 cell free culture (AID 720682); also: % is scaled to controls: 0 for no effect and ±100 for the full control effect
How it was run: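 Read-out: 485/535 nm fluorescence intensity, calibrated against fluorescein. Medium only (DMEM + 10% FBS, no cells); test compound or DMSO vehicle added by pintool before plate reading.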

[13] = qHTS assay to test for compound auto fluorescence at 590 nm (red) in HEK293 cell free culture (AID 720683); also: % is scaled to controls: 0 for no effect and ±100 for the full control effect
How it was run: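 Tox21 10K library compounds were pinned into cell-free DMEM with 10% FBS and fluorescence was read at excitation 540 nm. Activity is expressed as Rose Bengal sodium equivalency.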

[14] = qHTS assay to test for compound auto fluorescence at 590 nm (red) in HepG2 cell free culture (AID 720684); also: % is scaled to controls: 0 for no effect and ±100 for the full control effect
How it was run: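 Readout: intrinsic compound fluorescence at 590 nm emission after 540 nm excitation, scaled to Rose Bengal sodium. Matrix was cell-free MEM with 10% FBS; DMSO vehicle wells served as control.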

[15] = qHTS assay to test for compound auto fluorescence at 460 nm (blue) in HepG2 cell free culture (AID 720685); also: % is scaled to controls: 0 for no effect and ±100 for the full control effect
How it was run: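 Cell-free plates of MEM plus 10% FBS received 23 nL compound or DMSO vehicle; blue-channel (405/460 nm) intensity scored against triamterene as reference fluorophore.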

[16] = qHTS assay to test for compound auto fluorescence at 535 nm (green) in HepG2 cell free culture (AID 720686); also: % is scaled to controls: 0 for no effect and ±100 for the full control effect
[17] = qHTS assay to test for compound auto fluorescence at 460 nm (blue) in HepG2 cells (AID 720687); also: % is scaled to controls: 0 for no effect and ±100 for the full control effect
How it was run: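 Cells (2,000/well in MEM with 10% FBS) attached overnight at 37 C, then were exposed to compound or DMSO for 1 hr at 37 C, 5% CO2. Fluorescence read at Ex/Em 405/460 nm, expressed as triamterene-equivalent signal.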

[18] = molecular target: Glucocorticoid receptor (Homo sapiens) (UniProt P04150); test: qHTS assay to identify small molecule antagonists of the glucocorticoid receptor (GR) signaling pathway (AID 720692; active = well fitted inhibition curve with a large enough effect in the signal ratio in the repeat runs, not every such curve was filed as active; the % refers to the signal ratio; also: % is scaled to controls: 0 for no effect and ±100 for the full control effect)
Glucocorticoid receptor (Homo sapiens), sequence (P04150 whole entry, looked up): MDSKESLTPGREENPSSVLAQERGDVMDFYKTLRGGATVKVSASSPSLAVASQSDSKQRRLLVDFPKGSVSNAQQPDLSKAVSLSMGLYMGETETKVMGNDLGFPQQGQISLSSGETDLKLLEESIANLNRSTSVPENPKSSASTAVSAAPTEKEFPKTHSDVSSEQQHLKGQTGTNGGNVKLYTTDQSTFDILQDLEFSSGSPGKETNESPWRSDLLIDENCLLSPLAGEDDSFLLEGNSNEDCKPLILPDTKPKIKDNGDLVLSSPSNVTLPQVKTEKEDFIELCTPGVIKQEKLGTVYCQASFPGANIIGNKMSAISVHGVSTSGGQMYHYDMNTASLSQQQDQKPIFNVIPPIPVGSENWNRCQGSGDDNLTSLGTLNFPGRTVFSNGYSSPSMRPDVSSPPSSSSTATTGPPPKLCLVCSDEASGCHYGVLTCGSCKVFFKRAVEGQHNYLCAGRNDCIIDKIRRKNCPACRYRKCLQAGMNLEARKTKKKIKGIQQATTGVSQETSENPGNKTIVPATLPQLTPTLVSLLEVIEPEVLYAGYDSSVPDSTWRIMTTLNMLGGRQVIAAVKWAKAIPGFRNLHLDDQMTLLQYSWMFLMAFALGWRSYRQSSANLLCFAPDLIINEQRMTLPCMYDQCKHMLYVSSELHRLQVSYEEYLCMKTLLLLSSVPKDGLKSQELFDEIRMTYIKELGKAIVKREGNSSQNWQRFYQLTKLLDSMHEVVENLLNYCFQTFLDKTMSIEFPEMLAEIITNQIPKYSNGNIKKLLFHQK
How it was run: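 GRE-bla HeLa line, dex-stimulated (5 nM final). Compound exposure 18 h, 37 C. Beta-lactamase FRET read after 2 h RT substrate.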

[19] = qHTS assay to identify small molecule antagonists of the glucocorticoid receptor (GR) signaling pathway - cell viability counter screen (AID 720693); also: % is scaled to controls: 0 for no effect and ±100 for the full control effect; nearly all actives have a fitted effect of over 55% in size
[20] = qHTS assay for identifying genotoxic compounds that show differential cytotoxicity against isogenic chicken DT40 cell lines with known DNA damage response pathways - wild type cell line (AID 743012); also: % is scaled to controls: 0 for no effect and ±100 for the full control effect; nearly all actives have a fitted effect of over 60% in size
How it was run: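 300 wt DT40 cells/well; cpd (DMSO) pintool-transferred after ~0.5 h at 37 C/5% CO2; 40 h incubation; CellTiter-Glo added, 30 min RT; luminescence read.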

[21] = qHTS assay for identifying genotoxic compounds that show differential cytotoxicity against isogenic chicken DT40 cell lines with known DNA damage response pathways - Rad54/Ku70 mutant cell line (AID 743015); also: % is scaled to controls: 0 for no effect and ±100 for the full control effect; nearly all actives have a fitted effect of over 60% in size
[22] = qHTS assay to identify small molecule antagonists of the androgen receptor (AR) signaling pathway using the MDA cell line - cell viability counter screen (AID 743041; also: % is scaled to controls: 0 for no effect and ±100 for the full control effect; nearly all actives have a fitted effect of over 45% in size)
How it was run: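 qHTS viability read-out; MDA-kb2 AR-luc; R1881-stimulated; 16 h exposure at 37C, 0% CO2; CellTiter-Fluor, 30 min; fluorescence intensity.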

[23] = system: thyroid hormone receptor (rat, GH3 cells); test: qHTS assay to identify small molecule agonists of the thyroid receptor (TR) signaling pathway (AID 743066; calls by dose curve; also: % is scaled to controls: 0 for no effect and ±100 for the full control effect)
[24] = molecular target: Estrogen receptor (Homo sapiens) (UniProt P03372); test: qHTS assay to identify small molecule antagonists of the estrogen receptor alpha (ER-alpha) signaling pathway (AID 743069; active = well fitted curve in the direction sought with a large enough effect in the signal ratio in the repeat runs, not every such curve was filed as active; the % refers to the signal ratio; also: % is scaled to controls: 0 for no effect and ±100 for the full control effect)
Estrogen receptor (Homo sapiens), sequence (P03372 whole entry, looked up): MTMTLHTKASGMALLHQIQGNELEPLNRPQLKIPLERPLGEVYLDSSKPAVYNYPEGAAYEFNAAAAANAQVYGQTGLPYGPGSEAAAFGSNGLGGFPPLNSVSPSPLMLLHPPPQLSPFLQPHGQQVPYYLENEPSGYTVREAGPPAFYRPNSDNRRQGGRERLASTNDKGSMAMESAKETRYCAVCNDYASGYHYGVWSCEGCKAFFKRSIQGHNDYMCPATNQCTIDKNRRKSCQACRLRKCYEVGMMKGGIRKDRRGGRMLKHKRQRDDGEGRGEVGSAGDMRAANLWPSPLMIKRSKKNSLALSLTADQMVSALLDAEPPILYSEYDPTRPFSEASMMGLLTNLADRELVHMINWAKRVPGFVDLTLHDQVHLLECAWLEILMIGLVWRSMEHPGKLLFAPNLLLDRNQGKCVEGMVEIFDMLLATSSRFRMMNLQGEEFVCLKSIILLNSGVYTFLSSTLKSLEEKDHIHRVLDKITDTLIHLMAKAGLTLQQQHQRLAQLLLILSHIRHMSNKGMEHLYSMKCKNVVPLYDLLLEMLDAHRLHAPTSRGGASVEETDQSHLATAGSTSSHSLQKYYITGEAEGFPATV
How it was run: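 Screening used a UAS-driven beta-lactamase reporter integrated into HEK293 cells expressing ER-alpha, stimulated with 17beta-estradiol alongside test compounds over 18 hr at 37C; signal came from LiveBLAzer B/G FRET fluorescence.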

[25] = qHTS assay to identify small molecule antagonists of the estrogen receptor alpha (ER-alpha) signaling pathway - cell viability counter screen (AID 743074; calls by dose curve; also: % is scaled to controls: 0 for no effect and ±100 for the full control effect; nearly all actives have a fitted effect of over 45% in size)
[26] = molecular target: Estrogen receptor (Homo sapiens) (UniProt P03372); test: qHTS assay to identify small molecule agonists of the estrogen receptor alpha (ER-alpha) signaling pathway (AID 743075; calls by dose curve; also: % is scaled to controls: 0 for no effect and ±100 for the full control effect)
[27] = molecular target: Estrogen receptor (Homo sapiens) (UniProt P03372); test: qHTS assay to identify small molecule agonists of the estrogen receptor alpha (ER-alpha) signaling pathway using the BG1 cell line (AID 743079); also: % is scaled to controls: 0 for no effect and ±100 for the full control effect; nearly all actives have a fitted effect of over 20% in size
[28] = qHTS assay to identify small molecule antagonists of the estrogen receptor alpha (ER-alpha) signaling pathway using the BG1 cell line (AID 743080; calls by dose curve;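 also: BG1 cells stimulated with 17beta-estradiol alongside compound; series mostly up to about 70 µM; % is scaled to controls: 0 for no effect and ±100 for the full control effect; nearly all actives have a fitted effect of over 25% in size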)
How it was run: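 Luciferase inhibition measured with ONE-Glo after 30 min at RT in BG1Luc4E2 cells given test compounds and 17beta-estradiol for 21.5 h at 37 C; CellTiter-Fluor viability read in the same wells beforehand.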

[29] = qHTS assay to identify small molecule antagonists of the estrogen receptor alpha (ER-alpha) signaling pathway using the BG1 cell line - cell viability counter screen (AID 743081);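 also: compound given together with 17beta-estradiol as the ER stimulus; series mostly up to about 70 µM; % is scaled to controls: 0 for no effect and ±100 for the full control effect; nearly all actives have a fitted effect of over 45% in size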
Aromatase (Homo sapiens) = Aromatase (Homo sapiens) (UniProt P11511); test: qHTS assay to identify aromatase inhibitors (AID 743083); also: series mostly up to about 70 µM; % is scaled to controls: 0 for no effect and ±100 for the full control effect; nearly all actives have a fitted effect of over 55% in size
Aromatase (Homo sapiens), sequence (P11511 whole entry, looked up): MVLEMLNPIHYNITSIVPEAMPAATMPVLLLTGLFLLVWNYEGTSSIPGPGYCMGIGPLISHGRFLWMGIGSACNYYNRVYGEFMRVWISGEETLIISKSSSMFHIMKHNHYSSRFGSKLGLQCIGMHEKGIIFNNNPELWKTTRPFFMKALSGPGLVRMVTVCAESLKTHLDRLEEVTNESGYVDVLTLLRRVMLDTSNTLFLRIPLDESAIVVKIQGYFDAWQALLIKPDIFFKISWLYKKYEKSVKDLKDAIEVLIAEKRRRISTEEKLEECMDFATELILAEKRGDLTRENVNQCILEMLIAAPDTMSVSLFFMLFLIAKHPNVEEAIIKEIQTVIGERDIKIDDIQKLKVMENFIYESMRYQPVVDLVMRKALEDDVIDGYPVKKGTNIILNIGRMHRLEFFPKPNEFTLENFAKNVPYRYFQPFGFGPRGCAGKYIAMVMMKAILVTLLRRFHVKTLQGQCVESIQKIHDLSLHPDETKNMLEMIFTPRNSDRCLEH

[30] = qHTS assay to identify aromatase inhibitors - cell viability counter screen (AID 743084);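 also: cells stimulated with testosterone during compound exposure; % is scaled to controls: 0 for no effect and ±100 for the full control effect; nearly all actives have a fitted effect of over 55% in size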
[31] = qHTS assay to identify small molecule that activate the aryl hydrocarbon receptor (AhR) signaling pathway - cell viability counter screen (AID 743086);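 also: HepG2 liver cells carrying the AhR DRE luciferase reporter; series mostly up to about 70 µM; % is scaled to controls: 0 for no effect and ±100 for the full control effect; nearly all actives have a fitted effect of over 45% in size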
How it was run: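 HepG2-AhR-luc (HG2L7.5c1) cells, 4000/well, were preincubated 5 h at 37C, exposed to compound in qHTS format for 24 hr at 37C, then given CellTiter-Fluor for 30 min; viability was read as fluorescence in the reporter wells.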

[32] = molecular target: Peroxisome proliferator-activated receptor gamma (Homo sapiens) (UniProt P37231); test: qHTS assay to identify small molecule agonists of the peroxisome proliferator-activated receptor gamma (PPARg) signaling pathway (AID 743094; active = well fitted activation curve with a large enough effect in the signal ratio in the repeat runs, not every such curve was filed as active; the % refers to the signal ratio)
Peroxisome proliferator-activated receptor gamma (Homo sapiens), sequence (P37231 whole entry, looked up): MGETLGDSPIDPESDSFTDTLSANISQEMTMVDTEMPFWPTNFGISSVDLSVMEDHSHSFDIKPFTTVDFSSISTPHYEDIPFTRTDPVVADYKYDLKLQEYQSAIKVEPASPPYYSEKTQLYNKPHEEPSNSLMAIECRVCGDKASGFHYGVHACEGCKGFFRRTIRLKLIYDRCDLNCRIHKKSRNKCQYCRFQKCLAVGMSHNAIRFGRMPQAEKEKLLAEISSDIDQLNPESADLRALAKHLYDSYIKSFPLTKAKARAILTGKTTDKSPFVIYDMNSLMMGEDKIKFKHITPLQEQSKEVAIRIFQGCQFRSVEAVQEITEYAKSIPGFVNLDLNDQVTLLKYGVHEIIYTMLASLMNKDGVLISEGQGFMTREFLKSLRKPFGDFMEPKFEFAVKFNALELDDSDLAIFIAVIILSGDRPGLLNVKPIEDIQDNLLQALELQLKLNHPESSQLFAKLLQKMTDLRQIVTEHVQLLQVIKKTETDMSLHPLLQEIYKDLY
How it was run: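 Cell-based bla reporter, HEK293H background, PPARg-driven UAS. Pre-incubation 5 h, 37C, 5% CO2. Compound 17 h, 37C. Substrate 1 h RT; fluorescence.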

[33] = qHTS assay to identify small molecule phospholipidosis (PLD) inducers (AID 1259344; active = well fitted curve in the direction sought with a large enough effect; an effect the other way counts as inactive or inconclusive)
How it was run: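 Cells (HepG2, 900 per well) attach for 4 h, receive LipidTOX Red and compound together, incubate 24 h at 37 C, are fixed 30 min with paraformaldehyde/Hoechst, then imaged at one site per well.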

[34] = molecular target: Nuclear receptor subfamily 1 group I member 2 (Rattus norvegicus) (UniProt Q9R1A7); test: Rat pregnane X receptor (rPXR) activation by small molecules, qHTS assay (AID 1346983); conditions: rPXR luciferase reporter cells, One-Glo luminescence, 24 h; max activation: active compounds read high
Nuclear receptor subfamily 1 group I member 2 (Rattus norvegicus), sequence (Q9R1A7 whole entry, looked up): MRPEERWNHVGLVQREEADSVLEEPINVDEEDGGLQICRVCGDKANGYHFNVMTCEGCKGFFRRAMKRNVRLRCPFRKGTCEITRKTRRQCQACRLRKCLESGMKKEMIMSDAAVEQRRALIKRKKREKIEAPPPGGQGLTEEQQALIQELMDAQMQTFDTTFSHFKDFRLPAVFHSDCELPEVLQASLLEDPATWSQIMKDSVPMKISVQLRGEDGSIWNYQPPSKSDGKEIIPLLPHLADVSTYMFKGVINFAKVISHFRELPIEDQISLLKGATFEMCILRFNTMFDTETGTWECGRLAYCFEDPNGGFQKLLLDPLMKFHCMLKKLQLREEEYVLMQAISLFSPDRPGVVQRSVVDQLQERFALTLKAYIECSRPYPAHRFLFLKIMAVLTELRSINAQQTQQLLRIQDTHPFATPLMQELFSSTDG
How it was run: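 Cell-based rPXR luciferase reporter assay, 2,000 cells per well, rested 5hr at 37 C before compound addition in DMSO, then 24 hr at 37 C. One-Glo reagent was added and luminescence read after 30 min at room temperature.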

[35] = molecular target: Nuclear receptor subfamily 1 group I member 2 (Homo sapiens) (UniProt O75469); test: CYP3A4 induction through human pregnane X receptor (PXR) by small molecules, qHTS assay (AID 1346984)
How it was run: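 Human PXR activation is tracked via CYP3A4 promoter-luciferase in DPX-2 (HepG2) cells. Compounds treat cells for 24hr at 37C, and luminescence is read after One-Glo.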

[36] = molecular target: Nuclear receptor subfamily 1 group I member 2 (Homo sapiens) (UniProt O75469); test: Human pregnane X receptor (PXR) activation by small molecules, qHTS assay (AID 1346985)
How it was run: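 DPX-2 cells (HepG2 co-transfected with a PXR response element and a CYP3A4-promoter luciferase construct) were seeded at 2,000 per well, rested 5 hr at 37C, then exposed to DMSO-dissolved compounds for 24 hr. Activation was read as luciferase luminescence.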

CCOc1ccc2c3c1O[C@H]1[C@@H](O)C=C[C@H]4[C@@H](C2)N(C)CC[C@@]341
inactive: Potency [1] | Potency [2] | Potency [3] | Potency [4] | Potency [5] | Potency [6] | outcome [7] | Potency [8] | Potency [9] | outcome [10] | Potency [11] | Potency [12] | outcome [13] | outcome [14] | Potency [15] | Potency [16] | Potency [17] | Potency [18] | Potency [19] | Potency [20] | Potency [21] | Potency [22] | Potency [23] | Potency [24] | Potency [25] | Potency [26] | Potency [27] | Potency [28] | Potency [29] | Potency (Aromatase (Homo sapiens)) | Potency [30] | Potency [31] | Potency [32] | Potency [33] | max activation [34] -1.03% | Potency [36]
active: Potency [35] 7.94 µM
